The results in this text go back to PubChem BioAssay.

Activity calls are given as the source filed them.

A short description of test [1]: binders of probe aFSTL3 on microarray, primary screen, stem cell growth factor project, biochemical, small-molecule microarray, fluorescence 635/667 (AID 1064).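 Note: measures binding of the biotinylated anti-FSTL3 antibody to printed compounds.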 Particulars: higher = more signal.
Test [2] is described as follows: binders from COS7 lysate, DM2A8 probe, primary screen, torsin A project, cell lysate, small-molecule microarray, fluorescence 635/667 (AID 1065). The settings on record: higher = more signal, COS7 lysate expressing mutant human TOR1A.
Test [3] is described as follows: binders of probe aFGF2 on microarray, primary screen, stem cell growth factor project, biochemical, small-molecule microarray, fluorescence 635/667 (AID 1067).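 Note: measures binding of biotinylated aFGF2 protein to printed compounds on slides; z-score merges feature fluorescence and signal-to-noise across triplicate slides.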 Particulars: higher = more signal.
Test [4] is described as follows: binders of probe aFGF10 on microarray, primary screen, stem cell growth factor project, biochemical, small-molecule microarray, fluorescence 635/667 (AID 1071).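 Note: score merges 667 nm spot intensity and signal to noise from triplicate slides.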 The settings on record: higher = more signal.
In test [5] the target is Neurogenic locus notch homolog protein 2 (Homo sapiens) (UniProt Q04721). Description: Notch2 binders on small-molecule microarrays, primary screen, biochemical, small-molecule microarray, 635 nm fluorescence, stem cell growth factors (AID 1073). Particulars: Notch2 binding, higher = more signal.
In test [6] the target is Pro-neuregulin-1, membrane-bound isoform (Homo sapiens) (UniProt Q02297). The experiment in a line: NRG1 binders on small-molecule microarrays, primary screen, psychiatric disease protein project, biochemical, small-molecule microarray, fluorescence 635/667 (AID 1075).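 Note: score combines 667 nm spot fluorescence with signal to noise.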 The settings on record: NRG1 binding, 635 nm fluorescence, higher = more signal.
Sequence of Pro-neuregulin-1, membrane-bound isoform (Homo sapiens) (Q02297 whole entry, looked up, the tested form may be a part, canonical isoform): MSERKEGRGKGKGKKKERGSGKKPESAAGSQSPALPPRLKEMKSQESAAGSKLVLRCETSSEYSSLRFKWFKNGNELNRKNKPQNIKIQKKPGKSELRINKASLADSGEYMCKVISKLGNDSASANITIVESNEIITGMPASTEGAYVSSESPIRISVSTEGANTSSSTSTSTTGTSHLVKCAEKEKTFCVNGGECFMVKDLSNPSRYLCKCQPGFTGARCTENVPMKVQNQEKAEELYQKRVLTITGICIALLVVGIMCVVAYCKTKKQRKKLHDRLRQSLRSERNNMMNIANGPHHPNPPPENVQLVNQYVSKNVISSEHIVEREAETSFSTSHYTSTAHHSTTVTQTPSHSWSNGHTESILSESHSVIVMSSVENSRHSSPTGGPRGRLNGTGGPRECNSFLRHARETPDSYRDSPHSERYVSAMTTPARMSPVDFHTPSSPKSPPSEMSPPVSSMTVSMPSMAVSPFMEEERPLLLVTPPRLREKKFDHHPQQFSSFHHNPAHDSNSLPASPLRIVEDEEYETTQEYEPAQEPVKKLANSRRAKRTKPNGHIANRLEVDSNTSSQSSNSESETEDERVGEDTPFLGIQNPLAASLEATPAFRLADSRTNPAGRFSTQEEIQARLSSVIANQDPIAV
Test [7] relates to Neuregulin-1 EGF-like domain. Description: binders of neuregulin-1 EGF-like domain, primary screen, biochemical, small-molecule microarray, 635 nm fluorescence (AID 1081).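 Note: binding of the protein to compounds printed on small-molecule microarray slides.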 The settings on record: small-molecule microarray binding, higher = more signal.
Test [8] is described as follows: FRG1 promoter luciferase signal modulators, primary screen, FRG1 inhibition for FSHD, cell-based, C2C12 myotubes, firefly/Renilla luciferase, luminescence (AID 1084). The settings on record: higher = more signal, called active from +8 up or from −8 down.
A short description of test [9]: binders of probe aFST on microarray, primary screen, stem cell growth factor project, biochemical, small-molecule microarray, fluorescence 635/667 (AID 1086).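 Note: score merges 667 nm fluorescence with signal-to-noise of each printed compound spot.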 The settings on record: higher = more signal.
Test [10] in a line: binders of probe aHhip on microarray, primary screen, stem cell growth factor project, biochemical, small-molecule microarray, fluorescence 635/667 (AID 1087).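 Note: score merges spot fluorescence at 667nm with spot signal to noise ratio.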 The settings on record: higher = more signal.
Test [11] has as its system PRMT1 (protein arginine N-methyltransferase 1). The experiment in a line: PRMT1 binders on small-molecule microarrays, primary screen, biochemical, small-molecule microarray, 635 nm fluorescence (AID 1088).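 Note: binding of Prmt1 protein to compounds spotted on small-molecule microarray slides.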 Particulars: small-molecule microarray binding, higher = more signal.
Test [12] in a line: yeast growth modulation, basal conditions, primary screen, YJM789 clinical isolate, OD600, 24 h (AID 1089).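 Note: growth of clinical yeast isolate S. cerevisiae YJM 789 seeded 1000 cells per well; test concentration not given here.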 Particulars: S. cerevisiae YJM789 growth, higher = more signal, called active from +8 up or from −8 down.
The nature of test [13]: fission yeast growth modulation, primary screen, strain 972, OD600, 24 h, no modulator (AID 1090).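 Note: basal condition with compound alone and no growth modifier present; test concentration not given here.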 The settings on record: S. pombe 972 growth, higher = more signal, called active from +8 up or from −8 down.
Test [14] is described as follows: S. cerevisiae growth modulation with rapamycin, primary screen, strain BY4716, OD600, 96 h (AID 1091). Note: test concentration not given here. Particulars: higher = more signal, called active from +8 up or from −8 down.
The target in test [15] is Torsin-1A-interacting protein 2 (Homo sapiens) (UniProt Q8NFQ8). Description: LULL1 binders on small-molecule microarray, primary screen, cell lysate, human LULL1 lysate, 635/667 nm fluorescence (AID 1092).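 Note: score merges per-feature 667 nm fluorescence with signal-to-noise.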 The settings on record: hLULL1 lysate binding, 635 nm fluorescence, higher = more signal.
Sequence of Torsin-1A-interacting protein 2 (Homo sapiens) (Q8NFQ8 whole entry, looked up): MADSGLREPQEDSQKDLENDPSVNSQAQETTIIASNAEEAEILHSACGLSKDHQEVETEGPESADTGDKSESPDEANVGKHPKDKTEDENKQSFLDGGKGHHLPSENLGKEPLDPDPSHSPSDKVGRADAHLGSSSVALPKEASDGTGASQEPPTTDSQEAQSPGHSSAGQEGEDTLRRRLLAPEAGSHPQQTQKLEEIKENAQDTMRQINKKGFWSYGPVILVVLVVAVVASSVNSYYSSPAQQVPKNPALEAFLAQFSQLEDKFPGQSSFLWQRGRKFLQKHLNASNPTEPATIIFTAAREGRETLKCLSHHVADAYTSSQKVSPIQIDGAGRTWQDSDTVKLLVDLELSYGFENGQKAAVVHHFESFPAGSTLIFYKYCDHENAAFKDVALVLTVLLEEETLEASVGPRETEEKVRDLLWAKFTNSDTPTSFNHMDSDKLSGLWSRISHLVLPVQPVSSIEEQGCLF
Test [16] in a line: E. coli growth modulation, two-sided OD650, primary screen, E. coli filamentation project, strain DRC41, 24 h (AID 1093).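 Note: MC1000 strain lacking acrAB efflux and sulA so SOS filamentation is blocked; test concentration not given here.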 The settings on record: OD650, 24 h, higher = more signal, called active from +8 up or from −8 down.
Test [17] is described as follows: small-molecule microarray binders of probe aLefty2, primary screen, biochemical, biotinylated probe, 635/667 nm fluorescence (AID 1094).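 Note: score merges spot fluorescence near 667 nm with spot signal-to-noise ratio.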 Particulars: higher = more signal.
The subject of test [18] is Noggin (protein binding on small-molecule microarray). Description: Noggin binders on small-molecule microarray, primary screen, biochemical, 635/667 nm fluorescence (AID 1095).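 Note: score merges 667 nm feature fluorescence with signal to noise over triplicate slides.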 Particulars: 635 nm fluorescence, higher = more signal.
Test [19] has as its target Neurogenic locus notch homolog protein 3 (Homo sapiens) (UniProt Q9UM47). The experiment in a line: NOTCH3 binders on small-molecule microarray, primary screen, biochemical, 635/667 nm fluorescence (AID 1096). The settings on record: NOTCH3 binding, 635 nm fluorescence, higher = more signal.
Test [20] in a line: small-molecule microarray binders of probe aEGFR, primary screen, biochemical, biotinylated probe, 635/667 nm fluorescence (AID 1097).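 Note: probe is a biotinylated anti-EGFR antibody binding compounds printed on slides; score combines fluorescence near 667 nm and signal to noise of each spot.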 Particulars: higher = more signal.

Sequence of Neurogenic locus notch homolog protein 3 (Homo sapiens) (Q9UM47 whole entry, looked up): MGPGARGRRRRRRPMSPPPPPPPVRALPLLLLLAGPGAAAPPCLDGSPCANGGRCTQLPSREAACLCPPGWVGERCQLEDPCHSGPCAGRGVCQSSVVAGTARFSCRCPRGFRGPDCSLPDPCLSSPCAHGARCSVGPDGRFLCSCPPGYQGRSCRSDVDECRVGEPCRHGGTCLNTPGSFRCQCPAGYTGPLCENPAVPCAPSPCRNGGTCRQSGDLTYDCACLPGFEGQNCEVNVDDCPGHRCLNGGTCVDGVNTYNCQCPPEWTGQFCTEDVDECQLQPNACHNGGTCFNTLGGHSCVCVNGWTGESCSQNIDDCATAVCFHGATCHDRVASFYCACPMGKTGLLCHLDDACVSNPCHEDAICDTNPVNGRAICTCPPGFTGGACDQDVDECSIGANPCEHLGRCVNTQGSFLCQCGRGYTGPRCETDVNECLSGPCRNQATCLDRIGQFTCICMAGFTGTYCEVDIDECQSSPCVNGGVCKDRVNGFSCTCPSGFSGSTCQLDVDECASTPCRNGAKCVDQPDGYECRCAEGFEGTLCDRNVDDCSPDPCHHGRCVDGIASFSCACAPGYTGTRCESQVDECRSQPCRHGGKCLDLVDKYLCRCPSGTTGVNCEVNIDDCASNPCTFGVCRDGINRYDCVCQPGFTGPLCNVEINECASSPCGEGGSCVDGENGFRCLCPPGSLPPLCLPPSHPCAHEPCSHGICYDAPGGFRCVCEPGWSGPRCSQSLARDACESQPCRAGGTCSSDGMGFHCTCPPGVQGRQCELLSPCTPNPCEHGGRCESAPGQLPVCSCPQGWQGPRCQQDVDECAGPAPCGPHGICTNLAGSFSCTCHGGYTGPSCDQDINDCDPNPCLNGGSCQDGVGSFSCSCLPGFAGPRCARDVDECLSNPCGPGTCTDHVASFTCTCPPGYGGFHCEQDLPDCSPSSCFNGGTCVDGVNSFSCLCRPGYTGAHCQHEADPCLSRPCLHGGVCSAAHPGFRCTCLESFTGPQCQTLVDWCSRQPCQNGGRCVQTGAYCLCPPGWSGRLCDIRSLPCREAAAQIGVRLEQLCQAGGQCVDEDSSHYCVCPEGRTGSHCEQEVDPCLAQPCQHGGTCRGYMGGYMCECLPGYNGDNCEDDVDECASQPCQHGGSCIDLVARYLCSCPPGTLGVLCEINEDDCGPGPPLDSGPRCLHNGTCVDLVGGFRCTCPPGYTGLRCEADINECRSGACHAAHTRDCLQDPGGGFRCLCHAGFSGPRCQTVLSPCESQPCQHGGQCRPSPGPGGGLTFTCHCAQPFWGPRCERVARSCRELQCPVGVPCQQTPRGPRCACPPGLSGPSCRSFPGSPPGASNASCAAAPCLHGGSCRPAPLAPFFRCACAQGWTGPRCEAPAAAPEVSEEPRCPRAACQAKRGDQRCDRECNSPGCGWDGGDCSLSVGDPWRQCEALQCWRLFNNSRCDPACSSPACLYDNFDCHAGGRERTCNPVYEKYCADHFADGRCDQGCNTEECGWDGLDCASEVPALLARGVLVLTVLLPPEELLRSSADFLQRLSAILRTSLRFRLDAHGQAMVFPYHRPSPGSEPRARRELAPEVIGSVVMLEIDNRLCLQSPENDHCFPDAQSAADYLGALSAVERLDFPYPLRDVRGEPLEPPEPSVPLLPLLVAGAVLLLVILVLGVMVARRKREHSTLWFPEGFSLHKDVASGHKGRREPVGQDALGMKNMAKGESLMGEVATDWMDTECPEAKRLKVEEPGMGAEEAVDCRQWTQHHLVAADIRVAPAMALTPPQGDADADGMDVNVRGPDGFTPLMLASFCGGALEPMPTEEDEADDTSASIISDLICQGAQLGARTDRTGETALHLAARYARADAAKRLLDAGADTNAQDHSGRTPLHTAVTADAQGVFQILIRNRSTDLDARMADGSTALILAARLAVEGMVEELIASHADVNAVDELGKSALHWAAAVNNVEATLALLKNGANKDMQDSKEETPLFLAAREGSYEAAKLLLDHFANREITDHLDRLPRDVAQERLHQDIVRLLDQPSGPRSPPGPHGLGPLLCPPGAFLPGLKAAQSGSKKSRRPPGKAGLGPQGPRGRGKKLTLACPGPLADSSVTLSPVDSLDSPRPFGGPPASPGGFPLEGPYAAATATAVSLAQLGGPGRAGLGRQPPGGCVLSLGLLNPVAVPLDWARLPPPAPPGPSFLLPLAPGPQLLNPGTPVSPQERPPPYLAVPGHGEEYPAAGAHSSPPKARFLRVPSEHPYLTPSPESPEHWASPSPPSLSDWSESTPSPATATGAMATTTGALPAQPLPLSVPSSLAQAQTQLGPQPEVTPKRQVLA

On to `C=C(/C(=C/C[C@@H](OC(=O)c1ccncc1)c1ccc(CO)o1)c1cc(C(=O)OC)ccc1OC)C(C)C`, for which the composite z-score in test [1] is -0.441; in [2] it was 1.46; in test [3], -0.0226; in test [4], 0.901; in test [5], 0.974; in [6], 1.15. For the same molecule, the composite z-score was 0.954 in test [7]; 0.377 in test [9]; 0.0373 in [10]; 1.53 in test [11]; 2.47 in [15]; -0.129 in test [17]. In addition, the composite z-score in test [18] was 0.855; in [19], 1.03; in test [20], 0.0073. The z-score in test [8] is -1.13 (inactive); in [12], 0.523 (inactive); in [13], -1.28 (inactive); in test [14] it was -0.414 (inactive); in test [16] it was 0.481 (inactive).

Regarding `O=C1OCCC=C[C@H]2OC34C=CCN(c5ccc6ccccc6c5)C(=O)[C@H]3N(CCCCCCO)C(=O)[C@@H]4C12` (stereo not given in full), the composite z-score is 0.366 in test [1]; 0.79 in test [2]; -0.143 in test [3]; -0.367 in [4]; -0.834 in test [5]; 2.03 in test [6]. Moreover, the composite z-score in test [7] was 0.193; in test [9], -0.514; in [10] it was -0.546; in test [11], 0.864; in test [15] it was 0.911; in [17] it was -0.087. In addition, the figures for the composite z-score in [18], in [19] and in [20] were -1.63, -0.228 and -0.178, respectively. In addition, the z-score in test [8] is 1.66 (inactive); in test [12], 0.494 (inactive); in test [13] it was -1.55 (inactive); in test [14], 0.22 (inactive); in [16], 0.67 (inactive).

Turning to `CCOC(=O)C1=CC[C@@H](c2cccc(Cl)c2)N(S(=O)(=O)c2ccc(C)cc2)[C@H]1c1ccc(C#N)cc1`, the composite z-score in test [1] was determined as 0.128; in test [2] it was 0.0669; in [3], 0.104; in test [4], 0.862; in test [5], 1.65; in test [6] it was 1.61. The composite z-score in test [7] is 1.15; in test [9] it was 0.751; in [10] it was 0.0274; in [11], 1.56; in [15] it was 3.18; in [17], -0.0018. The composite z-score in test [18] amounted to 0.156; in test [19] it was 1.05; in test [20], 0.191. Further, the z-score was -0.534 (inactive) in test [8]; 0.914 (inactive) in [12]; 1.99 (inactive) in [13]; 2.58 (inactive) in test [14]; -1.2 (inactive) in test [16].

Take `COCCn1c(C(=O)N(C)C)cc2c1C[C@H]1CN(C(=O)c3ccccc3)[C@@](Cc3ccc(F)cc3)(C(=O)OC)[C@@H]21`: the composite z-score was 0.0407 in [1]; -0.0248 in test [2]; 0.203 in test [3]; 0.651 in [4]; 1.56 in test [5]; 1.11 in [6]. Further, the composite z-score in test [7] is 0.998; in test [9], 0.576; in test [10], -0.0347; in test [11], 0.0294; in [15] it was 3.05; in [17], 0.214. Further, the figures for the composite z-score in test [18], in test [19] and in [20] were -0.3, 0.328 and 0.0492, respectively. Moreover, the z-score is 0.592 (inactive) in test [8]; 0.296 (inactive) in test [12]; 0.75 (inactive) in test [13]; 0.247 (inactive) in [14]; 0.782 (inactive) in test [16].

For the molecule `CCCCCCCCCCC(O)C1C=CC2C(=O)N(c3ccccc3)C(=O)C2N1Nc1ccc([N+](=O)[O-])cc1` (stereo not given), the composite z-score in test [1] is -0.325; in test [2] it was 0.112; in test [3] it was -0.0107; in [4] it was 0.461; in test [5] it was 1.44; in test [6], 1.11. Further, the composite z-score in [7] is 1.05; in test [9] it was 0.574; in test [10] it was -0.199; in test [11] it was 1.57; in [15], 3.25; in test [17], -0.0059. For the same molecule, the composite z-score was 0.186 in test [18], 1.09 in [19] and -0.0828 in [20]. Further, the z-score in test [8] was 1.39 (inactive); in [12] it was 0.0819 (inactive); in [13], 0.23 (inactive); in [14] it was 26.7 (active); in test [16], -0.734 (inactive).
